Bioassay records from PubChem.
This is one part of a sample in which hits are shown more often than they occur.
CBX7 AlphaScr – CBX7 inhibition, primary AlphaScreen | AlphaScreen His6-CBX7 / biotin-H3K27me3 peptide binding; stronger effect = lower value | normalised signal (fraction of DMSO) (concentration not given with the values) | actives 1.1% (n = 66,000); in the data active means normalised signal below about 0.5
Target sequence (O95931 whole entry, looked up): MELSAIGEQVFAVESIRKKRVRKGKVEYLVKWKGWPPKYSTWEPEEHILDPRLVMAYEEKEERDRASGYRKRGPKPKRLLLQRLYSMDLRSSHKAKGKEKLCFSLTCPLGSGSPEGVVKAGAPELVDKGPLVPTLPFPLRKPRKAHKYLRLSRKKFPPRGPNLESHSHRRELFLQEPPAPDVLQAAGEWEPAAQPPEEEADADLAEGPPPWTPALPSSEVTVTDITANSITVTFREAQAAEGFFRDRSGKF
Numbers without * were called inactive.

SMILES	CBX7 AlphaScr
Cc1c(-c2ccccc2)nc2sc3c(c2c1N)CCCCC3	0.994
COc1ccc(N2CCN(C(c3cccs3)C(C)NS(=O)(=O)c3ccc(C)cc3)CC2)cc1 (centres undefined)	0.517
CCOc1ccccc1-n1cnc2cc(C(=O)NCCN3CCOCC3)ccc21	0.988
CCC1CCCCN1S(=O)(=O)c1ccc(C(=O)Nc2nnc(C)o2)cc1 (centres undefined)	0.0944*
CCN(c1ccccc1)S(=O)(=O)c1ccc(C(=O)Nc2nnc(C)o2)cc1	0.0517*
CCc1ccc(NC(=O)CSc2nccn2-c2cccc(C)c2)cc1	0.764
CC1NC(=O)NC1CCCCCC(=O)OCC(=O)c1ccccc1 (centres undefined)	0.159*
Cc1ccc(NC(=O)CSc2nccn2-c2ccc(Cl)cc2)cc1	0.915
CCCCN(C)CCNC(=O)Cn1nc(-c2ccccc2)ccc1=O	0.965
Cc1nc2c(-c3ccc(F)cc3)c(C)nn2c(C)c1CCC(=O)NCCC1=CCCCC1	1.02
COc1cccc(Nc2nc(-c3ccc(OC)c(Br)c3)cs2)c1	0.7
COc1ccc(-n2c(-c3ccc(C)cc3)cc3c2CC(C)(C)CC3=O)c(OC)c1	0.272*
O=C(CCCN1C(=O)c2cccnc2C1=O)Nc1ccccc1F	0.806
O=C(NC1CCCCCC1)c1cc2c(s1)CS(=O)(=O)C2	0.973
CC(=O)N1CCc2cc(S(=O)(=O)NCCC(=O)Nc3ccccc3C)ccc21	1.1
CC1CN(S(=O)(=O)c2ccc(C(=O)Nc3nnc(C4CC4)o3)cc2)CC(C)O1 (centres undefined)	0.643
COc1cc(OC)cc(-c2nnc(NC(=O)c3ccc(S(=O)(=O)N4CC(C)OC(C)C4)cc3)o2)c1 (centres undefined)	0.906
Cc1ccc(C)c(-c2[nH]c(-c3cccc(O)c3)nc2-c2ccccc2)c1	0.592
COc1cccc(C2CC(c3ccc(OC(F)F)cc3)n3nnnc3N2)c1 (centres undefined)	1.03
CCc1ccc(NC(=O)CSc2nccn2-c2cccc(OC)c2)cc1	0.868
COCc1nnc(NC(=O)c2ccc(S(=O)(=O)N3CC(C)OC(C)C3)cc2)o1 (centres undefined)	0.673
NC(=O)c1oc2ccccc2c1NC(=O)c1ccc(S(=O)(=O)N2CCCc3ccccc32)cc1	0.791
COc1ccc2c(c1)c(=O)c(S(=O)(=O)c1ccc(C)cc1)cn2CC(=O)Nc1ccc(C)cc1	0.767
CCOc1ccc(NC(=O)C2CCN(c3ccc(N4CCOCC4)nn3)CC2)cc1	0.982
CCN(Cc1ccccc1)S(=O)(=O)c1ccc(C(=O)Nc2nnc(COC)o2)cc1	0.883
SMILES	CBX7 AlphaScr
COc1ccc(S(=O)(=O)NCCc2c(C)[nH]c3ccc(C)cc23)cc1	0.454*
CCc1nnc(NC(=O)c2ccc(S(=O)(=O)N(CC)Cc3ccccc3)cc2)o1	0.758
COc1ccc(Nc2c(-c3ccccn3)nc3ccc(C)cn23)cc1	0.0598*
CC(C)c1ccc(NS(=O)(=O)c2ccc3[nH]cc(C(=O)N4CCN(C)CC4)c(=O)c3c2)cc1	1.27
Clc1ccc2nc(-c3ccccn3)c(Nc3ccc4c(c3)OCCO4)n2c1	0.152*
CCCOc1ccc(C2C(=O)N(C3CCCCC3)CC(=O)N2Cc2ccc(C)cc2)cc1OC (centres undefined)	0.942
CC1CCCN(S(=O)(=O)c2ccc(C(=O)Nc3nnc(-c4cccs4)o3)cc2)C1 (centres undefined)	1.04
CCc1nnc(NC(=O)c2ccc(S(=O)(=O)N3CCc4ccccc4C3)cc2)o1	0.631
O=C(c1ccc2nc(-c3ccco3)c(-c3ccco3)nc2c1)N1CCc2ccccc2C1	0.0148*
COc1ccc(C2C(Oc3ccccc3)C(=O)N2c2ccc(C)c(Cl)c2)cc1OC (centres undefined)	1.04
CC1CC(C)CN(S(=O)(=O)c2ccc(C(=O)Nc3nc(-c4ccncc4)cs3)cc2)C1 (centres undefined)	1.02
CCCCN(C)C(=O)c1cnc(Nc2ccc(C)c(Cl)c2)c2ccccc12	1.17
CCCN(CCC)C(=O)c1ccc2c(c1)N(Cc1ccc(F)cc1)C(=O)c1ccccc1S2=O (centres undefined)	0.864
COc1ccc(NC(CNS(=O)(=O)c2ccc(Cl)cc2)c2ccccc2)cc1 (centres undefined)	0.536
O=C(c1ccccc1)c1ccc2nc(Cc3ccccc3F)c(=O)[nH]c2c1	0.895
Cc1cc(C)cc(NC(=O)CSc2nccn2-c2ccc(Cl)cc2)c1	0.424*
O=C(Nc1nnc(-c2cccs2)o1)c1ccc(S(=O)(=O)N2CCOCC2)cc1	0.705
Cc1nnc(NC(=O)c2ccc(S(=O)(=O)N3CC(C)CC(C)C3)cc2)o1 (centres undefined)	0.387*
CC(C)CCNC(=O)c1ccc2nc(-c3ccco3)c(-c3ccco3)nc2c1	0.663
CCc1c(C)sc(NC(=O)c2c(-c3ccccc3Cl)noc2C)c1C(=O)OC(C)C	1.51
COc1ccc(Cn2c(-c3ccc(C)cc3)cc3c2CC(C)(C)CC3=O)cc1	0.795
CCCCN(CC)S(=O)(=O)c1ccc(C(=O)Nc2ccc(-c3nc4ccccc4[nH]3)cc2)cc1	0.976
O=C(Nc1ccc2oc(-c3cccnc3)nc2c1)c1ccc(-c2ccc(F)cc2)o1	0.99
COc1cccc(-c2nc(SCC(=O)Nc3ccc(OC)c(OC)c3)c(-c3ccccc3)[nH]2)c1	0.827
CCN(CC)CCCNC(=O)Cc1cn(C)c2ccccc12	0.975
SMILES	CBX7 AlphaScr
COc1ccccc1-c1nnc(NC(=O)c2ccc(S(=O)(=O)N3CCOCC3)cc2)o1	0.634
COc1ccc(-c2nnc(NC(=O)c3ccc(S(=O)(=O)N(C)C)cc3)o2)cc1	0.0365*
O=C(Nc1ccccc1C(=O)Nc1ccccn1)c1ccccc1	1.05
CCOc1ccc(-c2nnc(SCC)c3ccccc23)cc1	0.911
Cc1ccc(-c2nnc(Nc3ccc(S(=O)(=O)Nc4nccs4)cc3)c3ccccc23)cc1	0.363*
CCN(CCCNC(=O)Cc1cn(C)c2ccccc12)c1ccccc1	0.498*
O=c1cc(Cc2nnc(SCc3ccc(F)cc3)n2-c2ccc(F)cc2)[nH]c(=O)[nH]1	1.06
Cc1ccc(NC(=O)CCCN2C(=O)c3cccnc3C2=O)cc1F	1.17
COc1cccc(NC2c3ccccc3C(=O)N2c2cccnc2)c1 (centres undefined)	0.997
CCOC(=O)CNS(=O)(=O)c1ccc2[nH]cc(C(=O)O)c(=O)c2c1	0.711
COc1ccc(NS(=O)(=O)c2c(C)noc2C)cc1	0.976
CCOc1cc2c(cc1OCC)C1C(C(=O)Nc3ccccc3CC)c3ccccc3C(=O)N1CC2 (centres undefined)	1.01
CC1CN(S(=O)(=O)c2ccc(C(=O)Nc3nnc(-c4ccc(F)cc4)o3)cc2)CC(C)O1 (centres undefined)	0.0116*
CCc1ccc(NS(=O)(=O)c2ccc3[nH]cc(C(=O)NCc4ccccn4)c(=O)c3c2)cc1	1.01
CCc1nnc(NC(=O)c2ccc(S(=O)(=O)N3CCCC3)cc2)o1	0.454*
CCC1CCCCN1S(=O)(=O)c1ccc(NC(=O)c2oc3ccccc3c2C)cc1 (centres undefined)	0.935
CCCCN(C)S(=O)(=O)c1ccc(C(=O)Nc2nnc(-c3cccs3)o2)cc1	0.68
CCN1C(=O)c2ccccc2S(=O)c2ccc(C(=O)N3CCN(Cc4ccccc4)CC3)cc21 (centres undefined)	0.934
COc1cccc(-n2c(-c3ccc(C)cc3)cc3c2CC(C)(C)CC3=O)c1	0.345*
CCc1nnc(NC(=O)c2ccc(S(=O)(=O)N(CCOC)CCOC)cc2)o1	0.504
COc1cccc(CNc2ccc3c(c2)ncn3C(C)C)c1OC	0.741
COc1ccc(-c2csc(NC(=O)c3cccc(Oc4ccccc4)c3)n2)c(OC)c1	0.915
CC(=O)Nc1ccccc1-c1nc2ccc(C(=O)NC3CCCCC3C)cc2[nH]c1=O (centres undefined)	0.964
COc1ccccc1-c1c(C)nn2c(NCc3cccnc3)cc(C)nc12	1.1
COc1cc(Cl)c(S(=O)(=O)NCCc2c(C)[nH]c3ccc(C)cc23)cc1Cl	0.595
Cc1ccc2cc(CCNC(=O)COc3ccc(Cl)cc3)c(=O)[nH]c2c1C	1.12
